Rows were chosen to be rich in hits. Some 10% of all compounds tested hit in one or more screens of this group.
LMNA splice mod: changes lamin A minigene splicing in HeLa cells; Potency, µM (highest dose often 46.1 µM), without a hit: at the highest dose ratio change, negative = inhibition, hits mostly inhibitors; HeLa LMNA splicing GFP/RFP minigene ratio, 48 h; 0.01% of 200,000 active; active = well fitted inhibition curve with a large enough effect in the signal ratio, with a control signal flat, not every such curve was filed as active; inconclusive = small, poorly fitted or top-dose-only effect, or effect the other way, or a change in a side signal; the % refers to the signal ratio; also: potency is read from the fitted curve at half-maximal effect
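S3 HeLa cells stably expressing lamin A-EGFP splicing minigene plus DsRed2, 600 cells/well, 48 h compound exposure at 37C. Laser-scanning cytometry; analysed as GFP (500-530 nm)/RFP (575-640 nm) total intensity ratio; 0.5% DMSO vehicle.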
ALOX12 inhib: blocks human 12-lipoxygenase activity | purified 12-hLO, xylenol orange hydroperoxide absorbance | Potency, µM (doses to about 57.1 µM), for the others: top-dose activity change, negative = inhibition, most hits filed as inhibitors | P18054 | 0.12% of 150,000 active; active = well fitted inhibition curve with a large enough effect; inconclusive = small, poorly fitted or top-dose-only effect; also: potency is read from the fitted curve at half-maximal effect; nearly all actives have a fitted effect of over 55% in size
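Xylenol orange chromogenic assay: hydroperoxide from 12hLO oxidises Fe(II), giving red-shifted Fe(III)-XO absorbance. Conditions: 150 nM enzyme, 40 uM arachidonic acid, 25 mM Hepes pH 7.0, 0.01% Triton X-100, 30 min, room temperature.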
PNC assembly inh: perinucleolar compartment assembly inhibition; 3.1% of 140,000 active; activity change (PNC), negative = inhibition, % at 10 µM; AID 2417; PC3M PTB-GFP, PNC prevalence imaging, 16 h; stronger effect = lower value;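 active = readout at or below -70, meaning at least 70% loss of cells showing the perinucleolar compartment, a nuclear body marking cancer cells; inconclusive = readout between -30 and a set limit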;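 also: plate controls were DMSO wells for no effect and camptothecin positive control wells for full effect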
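Compounds are pinned in duplicate onto adhered PC3M cells stably expressing GFP-tagged PTB and incubated 16 h at 37 C. Cells are then fixed, nuclei stained with Hoechst, and PNC-positive cells counted.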
ALDH1A1 block: inhibitors of human aldehyde dehydrogenase 1A1. P00352. Purified ALDH1A1, NADH fluorescence, propionaldehyde substrate. Potency, µM (top dose mostly 75.3 µM), for inactives: at the top dose activity, negative = inhibition, most hits filed as inhibitors. 7.3% of 220,000 active. AID 1030;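 also: potency is read from the fitted curve at half-maximal effect; plate controls were no enzyme wells and a reference inhibitor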
HPGD inh: blocks human HPGD enzyme activity | P15428 | purified HPGD, NADH fluorescence kinetic, PGE2 substrate | 4.3% of 150,000 active | Potency, µM, for the others: top-dose activity change, negative = inhibition, most hits filed as inhibitors; also: potency is read from the fitted curve at half-maximal effect
Target sequence (P15428 whole entry, looked up): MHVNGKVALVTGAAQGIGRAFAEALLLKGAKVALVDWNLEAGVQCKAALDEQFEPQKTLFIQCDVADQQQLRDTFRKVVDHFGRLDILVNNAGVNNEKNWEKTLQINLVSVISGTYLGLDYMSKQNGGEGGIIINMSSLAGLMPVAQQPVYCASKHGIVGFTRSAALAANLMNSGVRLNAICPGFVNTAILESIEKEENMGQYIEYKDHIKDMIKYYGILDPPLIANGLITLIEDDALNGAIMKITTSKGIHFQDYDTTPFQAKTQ
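20 nM HPGD preincubated 15 min at room temperature with compound in 50 mM Tris-HCl pH 8, 0.01% Tween 20. Started with 1 mM NAD+ and 30 uM prostaglandin E2; NADH fluorescence (360/450 nm) read 5 times over 30-s intervals, last minus first.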
Active calls of the source: *; u = inconclusive; x = not tested or not shown; [ ] = remark or other dose. Unless noted, calls follow the shape of the dose curve; as a rule, active = well fitted inhibition curve with a large enough effect (not every such curve was filed as active); inconclusive = small, poorly fitted or top-dose-only effect, or another doubt; inactive = no such curve, though single readings can be large or run the other way. Unless noted, % is scaled to controls: 0 for no effect and ±100 for the full control effect.

SMILES	LMNA splice mod	ALOX12 inhib	PNC assembly inh	ALDH1A1 block	HPGD inh
CC(=O)N1CCCc2cc(S(=O)(=O)N(C)CC(=O)Nc3cccc(Cl)c3C)ccc21	-8%[46 µM]	x	x	x	x
COC(=O)c1ccc(CN(C(C)=O)c2ccccc2)o1	0%	-1%	-12	20µM*	-5%
COC(=O)c1nc2n(n1)C(c1cccc(Cl)c1)C1=C(CC(C)(C)CC1=O)N2 (stereo not drawn)	-11%	-4%	44	6%	-30%
CCN(CC)C(=O)c1sc2c(c1C)c(=O)n(CCc1ccccc1)c(=O)n2Cc1ccc(F)cc1Cl	0%[46 µM]	x	x	x	x
O=C1/C(=C/c2cccs2)SC(=S)N1c1ccccc1	-3%	-4%	6	9%	-7%
Cc1ccc(S(=O)(=O)NN=C2CCC(C(C)(C)C)CC2)cc1[N+](=O)[O-] (stereo not drawn)	-6%	-2%	-26	6.3µM*	-8%
CCOC(=O)c1sc(NC(=O)CCN2C(=O)c3ccccc3C2=O)c(C(=O)OCC)c1C	-9%	-4%	41	u	-5%
C[C@@]1(C(NC(=O)Cc2ccc(C(F)(F)F)cc2)c2ccc(-c3ccccc3)cc2)C[C@H]1C1CCCCC1 (stereo partly drawn)	x	-2%	x	11%	1%
C=C(C)[C@H]1CC=C(CO)CC1	x	-8%[0.00818 µM]	x	u	-9%
O=C(CN(Cc1ccc2c(c1)OCO2)C(=O)CNC(=O)c1ccco1)NC1CCCCC1	2%	-10%	7	22µM*	-7%
CCn1c(=O)c([N+](=O)[O-])c(NCCc2ccc(OC)c(OC)c2)c2ccccc21	u	-5%	12	14µM*	8.9µM*
N#Cc1cc2c(=O)n3ccccc3nc2n(CCN2CCOCC2)c1=O	-1%	1%	-12	u	u
CC1(Cn2ccnn2)[C@H](C(=O)O)N2C(=O)C[C@H]2S1(=O)=O (stereo partly drawn)	u	1%[0.00818 µM]	x	5%	1%
CCN(CC)c1ccc(C=O)c(OC)c1	x	x	x	4µM*	x
FC(F)Oc1ccc(NC(=S)Nn2cnnc2)cc1	x	x	x	7.9µM*	x
Cc1nc2ncnn2c(N2CCCC(C(=O)Nc3ccc4c(c3)CCC4)C2)c1C (stereo not drawn)	u	-5%	-11	u	28µM*
O=c1[nH]c(CSc2nc3ccccc3[nH]2)nc2c1cnn2-c1ccccc1	u	-1%	-2	-2%	-10%
CCNS(=O)(=O)c1cccc(C(=O)c2c(C)cc3ccccn23)c1	u	-6%	-90*	2%	-13%
N#C/C(=C\c1ccc(-c2cccc([N+](=O)[O-])c2)o1)c1nnc(N2CCOCC2)n1-c1ccccc1	u	x	x	7.9µM*	x
COc1ccc(C(=O)N2CCN(c3nnnn3-c3ccccc3)CC2)cc1OC	9%	1%	11	16µM*	-1%
COC(=O)c1cc(S(=O)(=O)N2CCC(C)CC2)ccc1F	13%	-7%	10	28µM*	u
COc1ccc(C(=O)Oc2cc3c4c(c2)C(C)=CC(C)(C)N4C(=O)C3=O)cc1OC	-12%	0%	-21	u	32µM*
O=C(CSc1nc2ccccc2s1)NNC(=S)Nc1ccccc1	-10%	-10%	u	8.9µM*	u
COc1ccc2c(Cl)cc(NC(=S)Nc3ccccc3)nc2c1	x	1%[11.4 µM]	x	-6%[13.5 µM]	-13%
CC12CN3CC(C)(CN(C1)C3c1c[nH]c3ccccc13)C2=O (stereo not drawn)	15%[46 µM]	x	x	-2%	x
SMILES	LMNA splice mod	ALOX12 inhib	PNC assembly inh	ALDH1A1 block	HPGD inh
Cc1ccc(-c2nnc(N3CCN(C(=O)COc4ccccc4)CC3)c3ccccc23)cc1	9%	-2%	53	28µM*	-18%
Cc1ccc(S(=O)(=O)/N=C(\Nc2cccc(C)c2)Nc2nc(C)cc(C)n2)cc1	2%	3%	-7	0.4µM*	-14%
Cc1ccc(-c2nn(-c3ccc(F)cc3F)c3c2cnc2c(F)cccc23)cc1	8%[46 µM]	x	x	x	x
CCOC(=O)c1cnc2ccc(C)cc2c1OCc1cc(F)cc(F)c1	-5%	-4%	5	14µM*	-21%
COc1ccccc1C(c1nnnn1CC1CCCO1)N1CCC(C(N)=O)CC1 (stereo not drawn)	-14%	3%	-100*	3%	-18%
Cc1ccccc1C1NC(=S)NC2=C1C(=O)CCC2 (stereo not drawn)	-20%[46 µM]	x	x	22µM*	x
N#CCC(=N)N1CCN(c2ccc(F)cc2)CC1	x	x	x	11µM*	x
O=C(NCc1cccnc1)/C(=C/c1ccc(-c2ccc(Cl)cc2)o1)S(=O)(=O)c1ccccc1	u	-8%	31	u	u
CN(C)/C=C(/C#N)C(=O)c1cccc(Oc2ccc(C(C)(C)C)cc2)c1	3%	14%	-4	-8%	22µM*
CC1=C(C(=O)OCc2ccccc2)C(c2ccsc2)C(C#N)=C(N)O1 (stereo not drawn)	-6%	-6%	u	u	-29%
Cc1ccccc1OCC(=O)Nc1cccc(N(C)S(C)(=O)=O)c1	-9%	0%	7	6%	-11%
N#C/C(=C\c1cc(Cl)ccc1O)C(=O)NC1CCCCC1	0%	-4%	6	-12%	-10%
CSc1ccccc1-n1nnnc1SCC(=O)Nc1ccccc1C	-6%	-3%	-14	13µM*	0%
CCN(CC(=O)NCc1cccs1)S(=O)(=O)c1cccc(C(C)=O)c1	1%	-5%	-83*	0%	-10%
Cc1cc(N2CCCC2)ccc1/C=C1\NC(=S)N(C)C1=O	x	x	x	4.5µM*	x
CCN(CC)CCCNC(=O)Cn1c(-c2cccs2)cc2cc(Cl)ccc21	-22%[46 µM]	x	x	x	x
O=C1c2cccc([N+](=O)[O-])c2C(=O)N1c1ncn[nH]1	x	4%[11.4 µM]	x	8%[13.5 µM]	-5%
CCN(CC)S(=O)(=O)c1cc(NS(=O)(=O)c2c(Cl)cccc2Cl)ccc1C	u	1%	5	u	8%
Cc1ccccc1OCC(O)Cn1nnc2ccccc21 (stereo not drawn)	-8%	-1%	-100*	-2%	-24%
Cc1ccnc(NS(=O)(=O)c2ccc(NC(=O)c3ccc(S(=O)(=O)N4CCCC4)cc3)cc2)n1	22%[46 µM]	x	x	u	x
CCOC(=O)c1c(C)oc2c1c(C=NCc1ccccn1)c(O)c1ccccc12	u	2%	-19	u	-20%
Cn1c(N)c(N2CCCCC2)c(=O)n(CC(=O)Nc2ccc(Cl)c(Cl)c2)c1=O	-17%	-3%	-16	4%	-2%
O=C(CN1C(=O)c2cccnc2Oc2ccc(Cl)cc21)NCCCN1CCCCC1	-4%[46 µM]	x	x	x	x
C=CCC(C)(O)c1ccc(OC)cc1 (stereo not drawn)	x	x	x	-1%	-9%
Cc1ccc(/C=C/C2=Cc3c(sc(NC(=O)CSc4n[nH]c(N)n4)c3C#N)C(C)(C)C2)o1	u	u	-3	0.79µM*	u
CC(=O)N1CC[C@H]2CC(=O)CC[C@@]21C	x	5%[0.00818 µM]	x	3%[120 µM]	-5%
O=C(CCc1ccccc1)NCCSc1ccccc1	4%[46 µM]	x	x	-1%	x

High-throughput results: PubChem BioAssay, National Center for Advancing Translational Sciences (NCATS)
